Results published in PubChem BioAssay.
Values without a mark were called inactive. How the calls were made is not given here.

test system: Aerobactin synthetase IucA (Klebsiella pneumoniae, hypervirulent); assay: IucA enzyme inhibition, biochemical, LOPAC library, absorbance readout (AID 1346212); settings: IucA enzyme assay, absorbance (OD) readout; active compounds read low;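 tested at 8 µM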;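 further: 100% = no compound wells and 0% = no enzyme wells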

Row | Compound | remaining activity [%]
1 | CN1CCN(c2nc3cc(C(F)(F)F)ccc3n3cccc23)CC1 | 94.3
2 | N#CC(C#N)=C(N)/C(C#N)=C/c1ccc(O)cc1 | 117
3 | NC/C=C\C(=O)O | 124
4 | O=S(=O)(c1cccc2cnccc12)N1CCNCC1 | 121
5 | COc1ccc(C(=O)NCc2cccnc2)cc1C(=O)NCc1cccnc1 | 103
6 | Cc1ccccc1N1CCN(S(=O)(=O)C[C@@]23CC[C@H](CC2NC(=O)[C@H](N)CCS(C)(=O)=O)C3(C)C)CC1 (some centres not stated) | 121
7 | CCCc1c(OCCCOc2ccc(OCC(=O)O)cc2)ccc(C(C)=O)c1O | 101
